Data reported in PubChem BioAssay AID1159580 (chemical genetic matrix, 2015).
The campaign covered roughly 5,500 compounds. About 2,000 (36%) were called active. Inconclusive results (about 18%) are left out. Cut-off read from the data, not from the text of the source: active = normalized growth mostly below about 0.91 (no sharp cut-off); inconclusive = no clear call, values can overlap the other calls; inactive = mostly above about 0.92. Some of the results follow.

Assay: chemical genetic growth profiling, strain panel (AID 1159580);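 note: tested at 20 µM; growth read once vehicle control cultures reached saturation at 30 °C; 1 = growth at the plate median or of vehicle wells; lower values mean less growth of the strain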
Conditions: S. cerevisiae deletion strains, growth OD

Measured: normalized growth

CC(=O)O[C@]1(C(C)=O)CCC2C3C=C(Cl)C4=CC(=O)CC[C@]4(C)C3CC[C@@]21C (some centres undefined)
inactive: locus YAL021C, strain ccr4, active compounds read low 1.02 | locus YAL026C, strain drs2, active compounds read low 1.04 | locus YAL030W, strain snc1, active compounds read low 0.978 | locus YBL061C, strain skt5, active compounds read low 0.997 | locus YBR009C, strain hhf1, active compounds read low 0.999 | locus YBR023C, strain chs3, active compounds read low 1.01 | locus YBR171W, strain sec66, active compounds read low 1.01 | locus YBR231C, strain swc5, active compounds read low 1 | locus YBR279W, strain paf1, active compounds read low 1 | locus YCL011C, strain gbp2, active compounds read low 1 | locus YCL016C, strain dcc1, active compounds read low 0.988 | locus YCL069W, strain vba3, active compounds read low 1.01 | locus YCR088W, strain abp1, active compounds read low 1.01 | locus YDL005C, strain med2, active compounds read low 0.991 | locus YDL040C, strain nat1, active compounds read low 1 | locus YDR001C, strain nth1, active compounds read low 1.01 | locus YDR069C, strain doa4, active compounds read low 0.967 | locus YDR137W, strain rgp1, active compounds read low 0.894 | locus YDR159W, strain sac3, active compounds read low 0.925 | locus YDR195W, strain ref2 1.02 | locus YDR297W, strain sur2, active compounds read low 0.957 | locus YDR334W, strain swr1, active compounds read low 1.01 | locus YDR335W, strain msn5, active compounds read low 0.974 | locus YDR392W, strain spt3, active compounds read low 0.832 | locus YEL003W, strain gim4, active compounds read low 1.01 | locus YEL037C, strain rad23, active compounds read low 1.02 | locus YEL061C, strain CIN8 (second series), active compounds read low 1.01 | locus YER015W, strain faa2, active compounds read low 1.01 | locus YER016W, strain bim1, active compounds read low 0.984 | locus YER111C, strain swi4, active compounds read low 1.01 | locus YER155C, strain BEM2 (second series), active compounds read low 0.99 | locus YFR010W, strain ubp6, active compounds read low 1.03 | locus YGL167C, strain pmr1, active compounds read low 0.993 | locus YGL173C, strain kem1, active compounds read low 1.03 | locus YGL227W, strain vid30, active compounds read low 0.998 | locus YGL240W, strain doc1, active compounds read low 0.952 | locus YGL253W, strain hxk2, active compounds read low 0.991 | locus YHR013C, strain ard1, active compounds read low 1.06 | locus YHR027C, strain rpn1, active compounds read low 0.985 | locus YHR030C, strain SLT2, active compounds read low 1.03 | locus YHR079C, strain IRE1, active compounds read low 1.04 | locus YHR142W, strain chs7, active compounds read low 1 | locus YJL092W, strain hpr5, active compounds read low 1.01 | locus YJL095W, strain BCK1 (second series), active compounds read low 0.983 | locus YJL095W, strain BCK1, active compounds read low 0.991 | locus YJL115W, strain asf1, active compounds read low 1.03 | locus YJL129C, strain trk1, active compounds read low 1.01 | locus YJL154C, strain vps35, active compounds read low 1.01 | locus YJL164C, strain tpk1, active compounds read low 1.01 | locus YJL166W, strain qcr8, active compounds read low 0.98 | locus YJL187C, strain SWE1, active compounds read low 0.952 | locus YJR066W, strain TOR1, active compounds read low 0.98 | locus YKL160W, strain elf1, active compounds read low 0.977 | locus YKR026C, strain gcn3, active compounds read low 1.01 | locus YKR091W, strain srl3, active compounds read low 1.01 | locus YLL001W, strain dnm1, active compounds read low 1.02 | locus YLL026W, active compounds read low 1 | locus YLL041C, strain sdh2, active compounds read low 0.993 | locus YLR027C, strain aat2, active compounds read low 0.97 | locus YLR113W, strain HOG1, active compounds read low 0.923 | locus YLR221C, strain rsa3, active compounds read low 0.986 | locus YLR258W, strain gsy2, active compounds read low 0.958 | locus YLR262C, strain YPT6 (second series), active compounds read low 0.947 | locus YLR320W, strain mms22, active compounds read low 0.991 | locus YLR342W, strain FKS1, active compounds read low 0.974 | locus YLR357W, strain rsc2, active compounds read low 1.04 | locus YLR370C, strain arc18, active compounds read low 0.973 | locus YLR384C, strain iki3, active compounds read low 0.981 | locus YML120C, strain ndi1, active compounds read low 0.967 | locus YMR058W, strain fet3, active compounds read low 1.02 | locus YMR125W, strain sto1, active compounds read low 1 | locus YMR129W, active compounds read low 0.967 | locus YMR205C, strain PFK2, active compounds read low 0.943 | locus YMR231W, strain pep5, active compounds read low 1.02 | locus YNL071W, strain lat1, active compounds read low 1.01 | locus YNL183C, strain NPR1, active compounds read low 0.958 | locus YNL209W, strain ssb2, active compounds read low 0.99 | locus YNL248C, strain rpa49, active compounds read low 1.03 | locus YNL322C, strain KRE1 (second series), active compounds read low 1.01 | locus YNR049C, strain mso1, active compounds read low 0.97 | locus YOR001W, strain rrp6, active compounds read low 0.99 | locus YOR070C, strain gyp1, active compounds read low 0.978 | locus YOR080W, strain dia2, active compounds read low 0.996 | locus YOR083W, strain WHI5, active compounds read low 0.997 | locus YOR106W, strain vam3, active compounds read low 1.03 | locus YOR231W, strain MKK1, active compounds read low 0.994 | locus YOR265W, strain rbl2, active compounds read low 0.979 | locus YOR270C, strain vph1, active compounds read low 1.01 | locus YOR290C, strain snf2, active compounds read low 1.01 | locus YPL051W, strain arl3, active compounds read low 1 | locus YPL078C, strain atp4, active compounds read low 0.996 | locus YPL106C, strain sse1, active compounds read low 1.01 | locus YPL240C, strain hsp82, active compounds read low 1 | locus YPL256C, strain CLN2, active compounds read low 1.04
